Compounds without any hit were thinned out: in the full panel of roughly 83,000, 20% have a hit.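 A percent growth of 40 corresponds to 60% growth inhibition; 0 means no net growth; -100 means all cells died. Active threshold: below 10.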 Unmarked numbers belong to inactive results. Calls of active or inactive are those of the source.

7 compounds from PubChem BioAssay (NCI) can be followed below.

Test systems include NCI-H23 lung; NCI-H226 lung; NCI-H322M lung; HOP-62 NSCLC; NCI-H460 lung; HOP-92 NSCLC; NCI-H522 lung; A549/ATCC NSCLC; 786-0 renal; COLO 205 colon; DU-145 prostate; K-562 leukemia; MALME-3M melanoma; MDA-MB-231 breast; RXF 393 renal; SF-268 CNS; SF-295 CNS; SF-539 CNS; UACC-257 melanoma; M14 melanoma.
Common to all, as to assay: NCI-60 one-dose screen, 48 h (100 = growth as untreated, 0 = no growth, -100 = all killed)
Holding throughout (conditions): 10 µM unless noted

Turning to `C=C(C)[C@@H]1CC[C@]2(C(=O)N3CCN(C)CC3)CC[C@]3(C)[C@H](CC[C@@H]4[C@@]5(C)CCC(=O)C(C)(C)[C@@H]5CC[C@]43C)[C@@H]12`, the growth in the assay on NCI-H23 lung is 89.9%; with NCI-H226 lung it was 88.5%; with NCI-H322M lung it was 91.5%; in the assay on HOP-62 NSCLC, 86.4%; in the assay with NCI-H460 lung it was 21%; with HOP-92 NSCLC, 52.8%. Also, the growth with NCI-H522 lung is 85.1%; in the assay on A549/ATCC NSCLC it was 85.1%; in the assay on 786-0 renal, 71.1%; in the assay with COLO 205 colon, 72.4%; with DU-145 prostate, 82.8%; in the assay with K-562 leukemia, 60.5%. For the same compound, the growth was 89% with MALME-3M melanoma; 79.4% in the assay on MDA-MB-231 breast; 80.5% in the assay with RXF 393 renal; 77.2% in the assay on SF-268 CNS; 103% in the assay on SF-295 CNS; 73.9% with SF-539 CNS. Besides, the growth was 101% with UACC-257 melanoma and 94.7% in the assay with M14 melanoma.

As to `CC(=O)c1cccc(NS(=O)(=O)c2cccc(C(=O)Nc3ccc(Br)cc3)c2)c1`, the growth in the assay with NCI-H23 lung was 29.4% [25 µM]; in the assay on NCI-H226 lung it was 49.3% [25 µM]; in the assay with NCI-H322M lung it was 73.4% [25 µM]; in the assay on HOP-62 NSCLC, 68.9% [25 µM]; with NCI-H460 lung it was 63.4% [25 µM]; in the assay with HOP-92 NSCLC, 33.9% [25 µM]. Moreover, the growth in the assay on NCI-H522 lung is 48.8% [25 µM]; in the assay on A549/ATCC NSCLC, 58% [25 µM]; in the assay on 786-0 renal, 56.2% [25 µM]; in the assay on COLO 205 colon, 61% [25 µM]; with DU-145 prostate, 75.4% [25 µM]; in the assay with K-562 leukemia, 33% [25 µM]. Moreover, the growth in the assay on MALME-3M melanoma is 42.1% [25 µM]; with MDA-MB-231 breast, 73.8% [25 µM]; in the assay with RXF 393 renal, 61.5% [25 µM]; with SF-268 CNS, 51.4% [25 µM]; with SF-295 CNS, 27.3% [25 µM]; in the assay with SF-539 CNS, 65.3% [25 µM]. The growth is 36.4% [25 µM] with UACC-257 melanoma and 51.7% [25 µM] with M14 melanoma.

In the case of `CC[C@H](CC[C@@H](C)[C@H]1CC[C@H]2[C@@H]3CC=C4C[C@@H](OCCc5nn[nH]n5)CC[C@]4(C)[C@H]3CC[C@]12C)C(C)C`, the growth in the assay on NCI-H23 lung is 97.7%; in the assay with NCI-H226 lung, 110%; in the assay with NCI-H322M lung it was 101%; with HOP-62 NSCLC it was 98.4%; in the assay on NCI-H460 lung, 109%; in the assay with HOP-92 NSCLC, 147%. Also, the growth in the assay on NCI-H522 lung was 82.9%; in the assay with A549/ATCC NSCLC it was 93.7%; with 786-0 renal it was 101%; with COLO 205 colon, 118%; in the assay with DU-145 prostate, 101%; with K-562 leukemia, 92.4%. The growth with MALME-3M melanoma is 108%; in the assay with MDA-MB-231 breast it was 117%; in the assay on RXF 393 renal, 129%; in the assay on SF-268 CNS, 100%; in the assay on SF-295 CNS, 98.1%; with SF-539 CNS it was 103%. Moreover, the growth was 103% in the assay with UACC-257 melanoma and 108% with M14 melanoma.

In the case of `CC(=O)N1c2ccccc2NC2=C(C(=O)N(C)C2(C)C)C1C` (stereo not given), the growth with NCI-H23 lung was 50.2%; with NCI-H226 lung, 91.1%; with NCI-H322M lung, 73.4%; in the assay on HOP-62 NSCLC it was 61.6%; in the assay with NCI-H460 lung, 21.9%; in the assay with HOP-92 NSCLC it was 37.5%. In addition, the growth in the assay with NCI-H522 lung is 18.6%; in the assay with A549/ATCC NSCLC, 80.3%; with 786-0 renal, 80.1%; with COLO 205 colon it was 14.2%; with DU-145 prostate, 79%; in the assay on K-562 leukemia, 16.6%. Moreover, the growth with MALME-3M melanoma is 44.3%; with MDA-MB-231 breast, 63.3%; with RXF 393 renal, 27.8%; in the assay with SF-268 CNS it was 43%; in the assay with SF-295 CNS, 46%; in the assay with SF-539 CNS it was 20.1%. Moreover, the growth in the assay with UACC-257 melanoma is 36.4%; in the assay on M14 melanoma, 21.5%.

Take `Cn1/c(=N/NC(N)=S)ccc2ccccc21`: the growth is 94.9% with NCI-H23 lung; 88.9% in the assay with NCI-H226 lung; 82.4% in the assay on NCI-H322M lung; 98.6% in the assay with HOP-62 NSCLC; 108% in the assay on NCI-H460 lung; 109% with HOP-92 NSCLC. In addition, the growth in the assay on NCI-H522 lung was 88.9%; with A549/ATCC NSCLC, 97.7%; in the assay on 786-0 renal, 104%; with COLO 205 colon, 114%; with DU-145 prostate it was 103%; in the assay with K-562 leukemia it was 46.4%. Also, the growth is 90.8% in the assay on MALME-3M melanoma; 87.7% in the assay with MDA-MB-231 breast; 102% with RXF 393 renal; 91.8% in the assay with SF-268 CNS; 89.5% in the assay on SF-295 CNS; 97.8% in the assay on SF-539 CNS. In addition, the growth with UACC-257 melanoma was 70%; with M14 melanoma, 86.4%.

`O=C(Nc1cccc(Cl)c1)c1cc(Cl)ccc1O`: the growth with NCI-H23 lung is 0.837% (active); with NCI-H226 lung, -2.52% (active); in the assay with NCI-H322M lung, 4.17% (active); in the assay on HOP-62 NSCLC, 5.65% (active); in the assay on NCI-H460 lung, 2.08% (active); in the assay on HOP-92 NSCLC, -32% (active). For the same compound, the growth with NCI-H522 lung is -2.31% (active); in the assay on A549/ATCC NSCLC, 14.7%; with 786-0 renal, 5.54% (active); with COLO 205 colon it was 78.6%; with DU-145 prostate, 24.1%; with K-562 leukemia it was 15.5%. Moreover, the growth with MALME-3M melanoma was -17.8% (active); in the assay on MDA-MB-231 breast, 1.35% (active); in the assay on RXF 393 renal, -12.3% (active); in the assay with SF-268 CNS, 18%; in the assay with SF-295 CNS, -60.3% (active); in the assay on SF-539 CNS, 19.4%. Besides, the growth was -4.11% (active) with UACC-257 melanoma and 8.3% (active) in the assay with M14 melanoma.

For `C=C(C)[C@@H]1CC[C@]2(C=O)CC[C@]3(C)[C@H](CC[C@@H]4[C@@]5(C)CCCNC(C)(C)[C@@H]5CC[C@]43C)[C@@H]12`, the growth was 78.7% with NCI-H23 lung; 91.7% with NCI-H226 lung; 91.5% in the assay with NCI-H322M lung; 94.5% in the assay on HOP-62 NSCLC; 16.7% in the assay with NCI-H460 lung; 54.5% in the assay on HOP-92 NSCLC. The growth in the assay on NCI-H522 lung was 84.1%; with A549/ATCC NSCLC it was 62.2%; in the assay with 786-0 renal, 80.9%; in the assay on COLO 205 colon, -78.8% (active); in the assay on DU-145 prostate it was 77.6%; with K-562 leukemia, 0.984% (active). Also, the growth in the assay with MALME-3M melanoma was 77.7%; with MDA-MB-231 breast, 91.2%; in the assay on RXF 393 renal, 85.9%; with SF-268 CNS, 90.8%; in the assay with SF-295 CNS, 105%; in the assay with SF-539 CNS, 90.1%. The results for the growth in the assay with UACC-257 melanoma and with M14 melanoma were 86.6% and 81%, respectively.
